Only some compounds are listed: those with a hit (about 6.7% of all), similar ones and a draw of the others.
KB-V1 cytotox: KB-V1 MDR subline cytotoxicity. KB-V1 MDR cells viability, CellTiter-Glo, 72 h. Potency, µM (series often up to 46.1 µM), hits mostly cytotoxic. 400,000 compounds, 3.4% hits; also: % is scaled to controls: 0 for no effect and ±100 for the full control effect; nearly all actives have a fitted effect of over 60% in size
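Following 72 h at 37 degrees C with compound, KB-V1 cell viability was read by CellTiter-Glo luminescence, medium being phenol-red-free DMEM plus 10% FBS; concentration-response parameters came from normalized, curve-fitted qHTS data.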
KB-3-1 tox: kills parental KB-3-1 adenocarcinoma cells. Potency, µM (titrated, usually from 46.1 µM), actives largely listed as cytotoxic. KB-3-1 viability, CellTiter-Glo ATP luminescence, 72 h. 400,000 compounds, 1.4% hits. AID 1347075; also: % is scaled to controls: 0 for no effect and ±100 for the full control effect; nearly all actives have a fitted effect of over 60% in size
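KB-3-1 parental drug-naive adenocarcinoma cells in DMEM/10% FBS, incubated 72 h at 37 C with pin-transferred compounds across a concentration series. Viability by CellTiter-Glo luminescence; concentration-response curves fitted after normalization.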
PINK1 modulator: changes PINK1 expression; PINK1 immunofluorescence, high-content cytometry, 24 h; Potency, µM (highest dose often 76.6 µM), for inactives: at the top dose activation (PINK1 increase), most hits filed as activators; 410,000 compounds, 0.2% hits; AID 624263; active = well fitted activation curve with a large enough effect; inconclusive = small, poorly fitted or top-dose-only effect; cell line not stated here; also: % of control where 0% means no effect; nearly all actives have a fitted effect of over 65% in size
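Stable cell line treated 24 h with compounds at 5 concentrations (CCCP controls), then fixed and immunostained for PINK1 plus nuclear and cell stains; PINK1 immunofluorescence quantified by laser-scanning microplate cytometry.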
MCF10A rerep: inducers of DNA re-replication in MCF 10A breast cells; 350,000 compounds, 2.9% hits; Potency, µM (top dose mostly 46.1 µM), inactives show top-dose activity, positive = re-replication, usual class: activators; MCF 10A DNA re-replication, Hoechst nuclear intensity, 48 h; AID 624296; also: % of control where 0% means no effect; nearly all actives have a fitted effect of over 50% in size
SW480 rerep: induces DNA re-replication in SW480 colon adenocarcinoma cells. SW480 DNA re-replication, Hoechst DNA content imaging, 48 h. Potency, µM (titrated, usually from 46.1 µM), without a hit: at the top dose re-replication activation, usual class: activators. 340,000 compounds, 1.8% hits. AID 624297; also: % of control where 0% means no effect; nearly all actives have a fitted effect of over 55% in size
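DNA re-replication was detected as more nuclei of elevated Hoechst intensity after 48 hr exposure to compound (23 nL pinned per well of 250 cells).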
* hit, by the source's call; i = inactive; ? = inconclusive; · = no result shown; ! = not active in a repeat; [ ] = remark or other dose. Unless noted, calls follow the shape of the dose curve; as a rule, active = well fitted curve in the direction sought with a large enough effect; inconclusive = small, poorly fitted or top-dose-only effect, or another doubt; inactive = no such curve, though single readings can be large; an effect the other way counts as inactive or inconclusive. Potency is read from the fitted curve at half-maximal effect.

SMILES	KB-V1 cytotox	KB-3-1 tox	PINK1 modulator	MCF10A rerep	SW480 rerep
C[C@@H]1CC2[C@@H]3CC[C@H]4CC(=O)CC[C@]4(C)C3=CC[C@]2(C)[C@@]1(O)C(=O)CO (stereo partly drawn)	i	i	1%	-5%	0%
Cn1ncc(N=Cc2ccccc2)c1C(=O)Nc1cccc(Cl)c1	?	?	8%	18µM*	?
COc1ccc(-c2coc3cc4oc(=O)cc(-c5ccccc5)c4cc23)cc1F	?	2.9µM*	-1%	6.5µM*	?
CC1(C)C2CCC1(C)C(SC(=N)N)C2 (stereo not drawn)	18µM*	i	0%	12%	?
Cn1nc(C(F)(F)F)c(C(=O)Nc2ccc(F)cc2F)c1Oc1cccc(Cl)c1	?	i	8%[38.3 µM]	-11%	0%
CCn1c(COc2ccccc2C)nnc1SCC(=O)Nc1ccc2c(c1)OCCO2	4.6µM*	i	?	?	-9%
COc1cc(OC)cc(C2=Cc3ccccc3C(CC(=O)c3ccco3)N2c2ccc(-c3cccnc3)cc2)c1 (stereo not drawn)	i	i	1%	·	·
O=C(/C=C/c1ccccc1)Nc1cccc(S(=O)(=O)Nc2ccccc2F)c1	9.2µM*!	i	4%	?	11%
O=C(OCc1ccc(Cl)c(Cl)c1)c1ccc[nH]1	i	i	1%	15%	-18%
CCCCN1C(=O)C(=O)N(CC(=O)Nc2cc(S(=O)(=O)N(C)C)ccc2C)C1=O	i	i	0%	-3%	-4%
COc1ccccc1NC(=O)c1cnc(Nc2ccccc2OC)c2ccccc12	9.2µM*	18µM*	6%	?	2.8µM*
COc1cc(C(=O)Nc2nc3ccc(S(C)(=O)=O)cc3s2)cc(OC)c1C	i	i	5%	3%	18µM*
CC1(C)Cc2c(sc3nc[nH]c(=O)c23)CO1	i	i	2%	-10%	5.2µM*
O=C1CC(c2ccccc2)=NN1c1nc(-c2ccccc2)cs1	i	i	-3%	16µM*	0%
CCOc1cc(C(=O)NC(C)C2CC3CCC2C3)cc(OCC)c1OCC (stereo not drawn)	i	i	9%	13µM*	-3%
COc1ccccc1NC(=O)Cc1noc(CSc2nnc(C)n2C)n1	i	i	2%	0.65µM*	2%
COc1ccc(CCNC(=O)c2ccccc2OCc2c(C)noc2C)cc1	5.8µM*	i	-2%	-4%	-4%
COc1ccc(NC(=O)C2(C)CCN2C(=O)c2ccc(C(C)(C)C)cc2)cc1OC (stereo not drawn)	16µM*	15µM*	1%	·	·
CCc1c(C)nc2nc(-c3ccccc3)nn2c1NCc1ccc(C)cc1	i	i	20%	·	·
O=C(COc1ccc(Cl)cc1)N(Cc1ccccc1)c1ccccn1	i	i	-1%	?	3%
O=C(Cc1cccs1)Nc1nc(-c2ccc(F)cc2F)cs1	?	23µM*	-1%[38.3 µM]	?	?
COc1ccc(C(c2c(O)ccc3ccccc23)N2CCOCC2)c(OC)c1 (stereo not drawn)	i	i	-1%	3.3µM*	?
CCNC(=O)c1c(NC(=O)c2nc(SCC)ncc2Cl)sc2c1CCCC2	i	?	1%	·	·
Cc1ccc(S(N)(=O)=O)cc1NC(=O)C(c1ccccc1)c1ccccc1	i	i	-1%	0%	-2%
Brc1ccccc1-c1nnc2sc(-c3ccc4c(c3)OCCO4)nn12	?	i	·	6.5µM*	?
COc1cccc(-c2cc(C(F)(F)F)nc(N3CCCCC3)n2)c1	i	i	5%	16µM*	-9%
O=C(CN1C(=O)NC2(CCCCC2)C1=O)Oc1ccc2ccc(=O)oc2c1	i	i	0%	?	10µM*
COc1ccc(C2CC(c3cccc(C(F)(F)F)c3)=NN2c2ccc(S(N)(=O)=O)cc2)cc1 (stereo not drawn)	?	?	-1%	?	?
COC(=O)c1sc2cccc(F)c2c1S(=O)(=O)N1CCN(c2ccccc2OC)CC1	i	i	2%	·	·
COc1ccc(/C=N/NC(=O)c2nc(-c3ccccc3)n(-c3ccccc3)n2)c(O)c1	i	?	-1%	7.3µM*	?
